Data on 40 molecules can be found in PubChem BioAssay (Tox21).

Molecules are shown by their SMILES. Where “and” joins values, the source holds several entries; their conditions need not be identical. Identical values can stand only once. Inconclusive results are not listed. Entries that show only a call come without a potency. Some compounds were tested as several samples or in several runs, with calls that do not always agree. Calls of active or inactive are those of the source. The call rests on the fitted dose curve; in most records, active means well fitted activation curve with a large enough effect in the repeat runs; inconclusive means weak or mixed curves; inactive means flat fitted curve, though single readings scatter.
Potency means the concentration at half of the fitted maximal effect.

The nature of the assay: A CellTox Green Cytotoxicity Assay to monitor cytotoxicity in HEK293 cells - 8 hour (AID 1224884). Further: nearly all actives have a fitted effect of over 35% in size. The settings on record: CellTox Green fluorescence; series mostly up to 76.8 µM; cytotoxicity increase: at the top concentration. The text has this: National Center for Advancing Translational Sciences [NCATS]
NIH Chemical Genomics Center [NCGC]
U.S. Environmental Protection Agency [EPA]
National Institutes of Environmental Health Sciences [NIEHS]
National Toxicology Program [NTP]
Cell-based models are critical for drug discovery. Determining the natural cytotoxic effects resulting from test compounds is an essential research activity. A CellTox Green Cytotoxicity Assay to monitor cytotoxicity in real time of continues cell culture during 40 hours of the compound treatment was used to screen Tox21 10K library compounds in Hek293 cells. CellTox Green Cytotoxicity Assay is a nonlytic, homogeneous, biofluorescent method to measure cytotoxicity in cell culture after experimental manipulation. The assay system uses a proprietary asymmetric cyanine dye that is excluded from viable cells but preferentially stains the dead cell's DNA. […] Viable cells produce no appreciable increases in fluorescence. Therefore, the fluorescence signal produced by the binding interaction with dead cell DNA is proportional to cytotoxicity.
The mixture of Hek293 cell suspension and reagents were dispensed at 600cells/6 ul/well in 1536-well tissue culture treated black solid bottom plates using a Multidrop dispenser. After the assay plates were incubated at a 37 C/5% CO2 incubator for 5 hours, 23 nL of compounds dissolved in DMSO, positive and negative controls was transferred to the assay plate by a pintool work station. The plates were incubated at 37 C for 40 hours. The fluorescence intensity were measured at 0h, 8h, 16h, 24h, 32h and 40h time points using ViewLux plate reader during compound treatment.
Turning to `COc1nc(NC(C)C)nc(NC(C)C)n1`, the Potency entry is “inactive”.
As to `NNc1ccccc1`, the Potency result was “inactive”.
As to `O=C(O)C1C(C(=O)O)C2(Cl)C(Cl)=C(Cl)C1(Cl)C2(Cl)Cl` (stereo not given), the Potency result was “inactive”.
As to `Cc1ccc(O)c(C)c1`, the Potency entry was “inactive”.
In the case of `[N-]=[N+]=CC(=O)OC[C@H](N)C(=O)O`, the “cytotoxicity increase” value was -7.19% [at 35.3 µM] (inactive).
For the molecule `COc1cc(-c2ccc(N)c(OC)c2)ccc1N`, the Potency result was “inactive”.
On to `O=P1(NCCCl)OCCCN1CCCl` (stereo not given), for which the Potency entry was “inactive”.
On the same count and under the same terms, then `CCOP(=S)(OCC)Oc1cc(C)nc(C(C)C)n1`, with “inactive”.
For `O=S(=O)(O)OOS(=O)(=O)O`, the Potency result is “inactive”.
Still for that read-out and setting: then `CNC(=O)Oc1cccc2ccccc12`, with “inactive”.
Regarding `Cc1ccc(N=C=O)cc1N=C=O`, the Potency result is “inactive”.
`CC(=O)/C=C/c1ccccc1`: the Potency entry was “inactive”.
For `CN1C(=O)CCS(=O)(=O)C1c1ccc(Cl)cc1` (stereo not given), the Potency entry was “inactive”.
On the same count and under the same terms, under `Cc1cccc(C)c1NC(=O)CN1CCCC1=O` stands “inactive”; under `Nc1ccc([As](=O)(O)O)cc1`, “inactive”.
As to `Oc1ccc(Cl)cc1`, the Potency entry was “inactive”.
`CSc1nnc(C(C)(C)C)c(=O)n1N`: the Potency result was “inactive”.
On the same count and under the same terms, then `CC(C)(C)C(=O)CCl`, with “inactive”; and `ClCCOCCCl`, with “inactive”.
On to `Cc1ccc(N)cc1`, for which the Potency result is “inactive”.
With `Clc1cnc(Oc2ccc(Oc3ncc(Cl)cc3Cl)cc2)c(Cl)c1`, the Potency entry was “inactive and 34.7 µM (active)”.
In the case of `CC(C)c1cccc(C(C)C)c1O`, the Potency entry is “inactive and 43.6 µM (active)”.
In the case of `Nc1ccc(N)cc1`, the Potency result is “inactive”.
Same read-out and setting: then `FC(F)(F)c1ccc(Cl)cc1`, with “inactive”; and `Cc1cccc(N)c1C`, with “inactive”.
The same measure, in the same setting: then `CCOC(=O)CC(SP(=O)(OC)OC)C(=O)OCC` (stereo not given), with “inactive”.
For the molecule `CC(C)CCCCCCOC(=O)c1ccccc1C(=O)OCCCCCCC(C)C`, the Potency entry was “inactive”.
Take `O=[N+]([O-])c1ccc(Cl)c(Cl)c1`: the Potency result is “inactive”.
The same measure, in the same setting: under `Sc1ccccc1` stands “inactive”.
Regarding `Cc1ccccc1N`, the Potency result is “inactive”.
Same read-out and setting: then `O=C(O)COc1ccccc1`, with “inactive”; and `CCCOC(=O)c1ccccc1C(=O)OCCC`, with “inactive”.
For the molecule `Nc1ncc([N+](=O)[O-])s1`, the Potency result is “inactive”.
On the same count and under the same terms, under `Nc1nc(N)nc(NC2CC2)n1` stands “inactive”.
Still for that read-out and setting: under `COS(=O)(=O)OC` stands “inactive”; under `CNc1cnn(-c2cccc(C(F)(F)F)c2)c(=O)c1Cl`, “inactive”; under `ClC(Cl)c1ccccc1`, “inactive”.
With `C=CC(=O)OCC(CC)CCCC` (stereo not given), the Potency entry is “inactive”.
Regarding `CC12CC1(C)C(=O)N(c1cc(Cl)cc(Cl)c1)C2=O` (stereo not given), the Potency entry is “inactive”.
On to `CNC(=O)O/N=C(\SC)C(=O)N(C)C`, for which the Potency result was “inactive”.
